According to PubChem BioAssay (EPA / NIEHS):
Inconclusive results are not listed. Activity calls are given as the source filed them. Rule for the calls, unless noted: active = hit-call score of the fitted dose curve at least 0.9, where 1 is the maximum; inconclusive = response in the unintended direction; inactive = score below 0.9.

How the values were obtained:
[1] = biological target: human RAR-related Orphan Receptor gamma (RORg), RORC (gene 6097) (UniProt P51449); experiment: ATG_RORg_TRANS: Attagene TRANS-FACTORIAL HepG2 Assay for human RAR-related Orphan Receptor gamma (RORg) (AID 2283011)
Summary of the method: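 HepG2 cells transiently transfected with GAL4-UAS reporter units and chimeric RORg-Gal4 construct; after 24 h chemical exposure, reporter mRNA measured by RT-PCR with fluorescent capillary electrophoresis, gain of signal fitted against DMSO.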

[2] = biological target: Retinoic acid receptor RXR-alpha (Homo sapiens) (UniProt P19793); experiment: ATG_RXRa_TRANS: Attagene TRANS-FACTORIAL HepG2 Assay for human Retinoid X Receptor alpha (RXRa) (AID 2283012)
Summary of the method: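 TRANS format reporting activity of exogenous RXRa-Gal4 chimera in transiently transfected HepG2, 24 h exposure. Reporter transcripts quantified by RT-PCR with capillary electrophoresis, with gain of signal scored relative to DMSO.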

[3] = biological target: human Retinoid X Receptor beta (RXRb), RXRB (gene 6257) (UniProt P28702); experiment: ATG_RXRb_TRANS: Attagene TRANS-FACTORIAL HepG2 Assay for human Retinoid X Receptor beta (RXRb) (AID 2283013)
Summary of the method: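 Readout is reporter transcript induction after 24 h dosing. It is measured by RT-PCR of total RNA followed by fluorescent capillary electrophoresis. HepG2 liver cells carry transfected multiple reporter units driven by an exogenous RXRb-Gal4 fusion; activity is relative to DMSO.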

[4] = biological target: human Thyroid Receptor alpha (THRa1), THRA (gene 7067) (UniProt P10827); experiment: ATG_THRa1_TRANS: Attagene TRANS-FACTORIAL HepG2 Assay for human Thyroid Receptor alpha (THRa1) (AID 2283014)
Summary of the method: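 HepG2 cells transiently transfected with chimeric NR-Gal4 and GAL4-UAS reporter units, dosed 24 h. Reporter mRNA quantified by RT-PCR, fluorescent labeling, HpaI digestion and capillary electrophoresis; gain-of-signal fit versus DMSO.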

[5] = read-out: E-selectin (Homo sapiens) (UniProt P16581); experiment: BSK_3C_Eselectin: BioMAP Diversity Plus: 3C Assay for Eselectin Biomarker Activity (AID 2283015; active = hit-call score of the fitted dose curve at least 0.9, where 1 is the maximum; inactive = score below 0.9); conditions: primary human endothelial cells (HUVEC); actives raise or lower the signal
Summary of the method: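 Primary human umbilical vein endothelial cells (3C system), read 24 h after compound addition; E-selectin measured by ELISA. Bidirectional curve fitting against DMSO baseline; cytotoxicity by parallel SRB total-protein staining.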

[6] = read-out: Interleukin-1 alpha (IL1a), IL1A (gene 3552); experiment: BSK_BE3C_IL1a: BioMAP Diversity Plus: BE3C Assay for Interleukin-1 alpha (IL1a) Biomarker Activity (AID 2283016; active = hit-call score of the fitted dose curve at least 0.9, where 1 is the maximum; inactive = score below 0.9); conditions: primary human bronchial epithelial cells; actives raise or lower the signal
Summary of the method: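 IL-1a measured by ELISA after 24 h treatment of human primary bronchial epithelial cells, with gain or loss of signal fitted versus DMSO. Parallel cultures stained with SRB gauge overt cytotoxicity.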

[7] = read-out: Monocyte Chemoattractant Protein-1 (MCP1), CCL2 (gene 6347); experiment: BSK_3C_MCP1: BioMAP Diversity Plus: 3C Assay for Monocyte Chemoattractant Protein-1 (MCP1) Biomarker Activity (AID 2283017; active = hit-call score of the fitted dose curve at least 0.9, where 1 is the maximum; inactive = score below 0.9); conditions: primary human endothelial cells (HUVEC); actives raise or lower the signal
Summary of the method: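 Human umbilical vein endothelial cells (3C system) exposed to chemicals for 24 h; MCP-1 quantified by ELISA against the DMSO baseline with bidirectional fitting, and parallel SRB staining used to assess cytotoxicity.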

[8] = read-out: Monocyte Chemoattractant Protein-1 (MCP1), CCL2 (gene 6347); experiment: BSK_4H_MCP1: BioMAP Diversity Plus: 4H Assay for Monocyte Chemoattractant Protein-1 (MCP1) Biomarker Activity (AID 2283018; active = hit-call score of the fitted dose curve at least 0.9, where 1 is the maximum; inactive = score below 0.9); conditions: primary human endothelial cells (HUVEC); actives raise or lower the signal
Summary of the method: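 ELISA of MCP-1 (CCL2) 24 h after chemical dosing of HUVEC in the BioMAP 4H system. Gain or loss versus DMSO fitted; parallel SRB staining (560 nm) tracked overt cytotoxicity.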

[9] = read-out: Human Leukocyte Antigen - DR isotype (HLADR), HLA-DRA (gene 3122); experiment: BSK_3C_HLADR: BioMAP Diversity Plus: 3C Assay for Human Leukocyte Antigen - DR isotype (HLADR) Biomarker Activity (AID 2283019; active = hit-call score of the fitted dose curve at least 0.9, where 1 is the maximum; inactive = score below 0.9); conditions: primary human endothelial cells (HUVEC); actives raise or lower the signal
Summary of the method: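 HUVEC monoculture, HLA-DR measured by ELISA 24 h after chemical dosing. Fitted bidirectionally against DMSO baseline; parallel SRB staining assessed cytotoxicity, with 3C proliferation read by SRB at 48 h.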

[10] = read-out: Interleukin-8 (IL8), CXCL8 (gene 3576); experiment: BSK_3C_IL8: BioMAP Diversity Plus: 3C Assay for Interleukin-8 (IL8) Biomarker Activity (AID 2283020; active = hit-call score of the fitted dose curve at least 0.9, where 1 is the maximum; inactive = score below 0.9); conditions: primary human endothelial cells (HUVEC); actives raise or lower the signal
Summary of the method: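 IL-8 was measured by ELISA in HUVEC cultures 24 h after chemical dosing, with gain or loss of signal fitted relative to DMSO. Parallel SRB total-protein staining tracked overt cytotoxicity.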

[11] = read-out: Monokine induced gamma interferon (MIG), CXCL9 (gene 4283); experiment: BSK_3C_MIG: BioMAP Diversity Plus: 3C Assay for Monokine induced gamma interferon (MIG) Biomarker Activity (AID 2283021; active = hit-call score of the fitted dose curve at least 0.9, where 1 is the maximum; inactive = score below 0.9); conditions: primary human endothelial cells (HUVEC); actives raise or lower the signal
Summary of the method: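 ELISA measurement of MIG in human umbilical vein endothelial cells 24 h after treatment. Cytotoxicity tracked by SRB staining in parallel cultures; gain or loss of signal fitted relative to DMSO.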

[12] = biological target: human Vitamin D Receptor (VDR), VDR (gene 7421) (UniProt P11473); experiment: ATG_VDR_TRANS: Attagene TRANS-FACTORIAL HepG2 Assay for human Vitamin D Receptor (VDR) (AID 2283022)
Summary of the method: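 HepG2 cells were transiently transfected with GAL4-UAS reporter units and a chimeric VDR-Gal4 construct, then dosed for 24 hours. Reporter mRNA was quantified by RT-PCR, fluorescent labeling, HpaI digestion and capillary electrophoresis; gain of signal analysed vs DMSO.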

[13] = BSK_3C_SRB: Viability Assessment in the BioMAP Diversity Plus: 3C Assay (AID 2283023; active = hit-call score of the fitted dose curve at least 0.9, where 1 is the maximum; inactive = score below 0.9;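 note: fitted both ways against DMSO so a hit may be signal rise or drop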); conditions: primary human endothelial cells (HUVEC)
Summary of the method: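 Human umbilical vein endothelial cells in the 3C system, treated 24 h. Total protein measured by 0.1% sulforhodamine B staining after 10% TCA fixation, read at 560 nm; bidirectional fit versus DMSO.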

[14] = read-out: Matrix Metallopeptidase 1 (MMP1), MMP1 (gene 4312); experiment: BSK_BE3C_MMP1: BioMAP Diversity Plus: BE3C Assay for Matrix Metallopeptidase 1 (MMP1) Biomarker Activity (AID 2283024; active = hit-call score of the fitted dose curve at least 0.9, where 1 is the maximum; inactive = score below 0.9); conditions: primary human bronchial epithelial cells; actives raise or lower the signal
Summary of the method: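 ELISA measurement of MMP-1 after 24 h compound exposure of primary human bronchial epithelial cells. Changes in either direction fitted relative to DMSO; parallel SRB staining checked overt cytotoxicity.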

[15] = BSK_3C_Vis: BioMAP Diversity Plus: 3C Assay for Morphology Visualization (AID 2283025; active = hit-call score of the fitted dose curve at least 0.9, where 1 is the maximum; inactive = score below 0.9;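 note: fitted both ways so gain or loss versus DMSO counts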;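 for AC50: light microscopy image of cell morphology used as background control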); conditions: primary human endothelial cells (HUVEC)
Summary of the method: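 Light-microscopy visualization of HUVEC cultures at 24 h post-treatment, with DMSO as baseline for bidirectional fitting.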

[16] = read-out: Pselectin, SELP (gene 6403); experiment: BSK_4H_Pselectin: BioMAP Diversity Plus: 4H Assay for Pselectin Biomarker Activity (AID 2283026; active = hit-call score of the fitted dose curve at least 0.9, where 1 is the maximum; inactive = score below 0.9); conditions: primary human endothelial cells (HUVEC); actives raise or lower the signal
Summary of the method: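 ELISA of surface P-selectin on HUVEC, 24 h after dosing, with parallel SRB staining (0.1% after 10% TCA fixation, 560 nm) for overt cytotoxicity. Activity fitted in both directions relative to DMSO.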

[17] = BSK_4H_SRB: Viability Assessment in the BioMAP Diversity Plus: 4H Assay (AID 2283027; active = hit-call score of the fitted dose curve at least 0.9, where 1 is the maximum; inactive = score below 0.9;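 note: cells exposed to compound for 24 h before staining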); conditions: primary human endothelial cells (HUVEC)
Summary of the method: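 HUVEC, 24 h post-dose; 10% TCA fix, 0.1% SRB stain, A560 nm. Total protein = overt cytotoxicity, parallel to biomarker read. Bidirectional fit vs DMSO baseline.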

[18] = read-out: Urokinase-type plasminogen activator receptor (uPAR), PLAUR (gene 5329); experiment: BSK_4H_uPAR: BioMAP Diversity Plus: 4H Assay for Urokinase-type plasminogen activator receptor (uPAR) Biomarker Activity (AID 2283030; active = hit-call score of the fitted dose curve at least 0.9, where 1 is the maximum; inactive = score below 0.9); conditions: primary human endothelial cells (HUVEC); actives raise or lower the signal
Summary of the method: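 Human umbilical vein endothelial cells in the 4H system, 24 h after chemical dosing. Cell-surface uPAR measured by ELISA, fitted in both directions versus DMSO; cytotoxicity checked by SRB total protein in parallel cultures.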

[19] = read-out: Vascular endothelial growth factor receptor 2 (Homo sapiens) (UniProt P35968); experiment: BSK_4H_VEGFRII: BioMAP Diversity Plus: 4H Assay for Vascular endothelial growth factor receptor 2 (VEGFR2) Biomarker Activity (AID 2283031; active = hit-call score of the fitted dose curve at least 0.9, where 1 is the maximum; inactive = score below 0.9); conditions: primary human endothelial cells (HUVEC); actives raise or lower the signal
Summary of the method: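 Primary human umbilical vein endothelial cells (4H system), 24 h exposure; cell-surface VEGFR2 measured by ELISA. Bidirectional fitting versus DMSO; cytotoxicity checked in parallel by SRB total-protein staining.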

[20] = read-out: Human Leukocyte Antigen - DR isotype (HLADR), HLA-DRA (gene 3122); experiment: BSK_BE3C_HLADR: BioMAP Diversity Plus: BE3C Assay for Human Leukocyte Antigen - DR isotype (HLADR) Biomarker Activity (AID 2283032; active = hit-call score of the fitted dose curve at least 0.9, where 1 is the maximum; inactive = score below 0.9); conditions: primary human bronchial epithelial cells; actives raise or lower the signal
Summary of the method: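 Cell-surface HLA-DR ELISA readout at 24 h after dosing in the BE3C primary human lung bronchial epithelial system; gain or loss of signal against DMSO, with parallel sulforhodamine B staining of total protein for overt cytotoxicity.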

Measured: AC50

Sequence of human Thyroid Receptor alpha (THRa1), THRA (gene 7067) (P10827 whole entry, looked up, the tested form may be a part): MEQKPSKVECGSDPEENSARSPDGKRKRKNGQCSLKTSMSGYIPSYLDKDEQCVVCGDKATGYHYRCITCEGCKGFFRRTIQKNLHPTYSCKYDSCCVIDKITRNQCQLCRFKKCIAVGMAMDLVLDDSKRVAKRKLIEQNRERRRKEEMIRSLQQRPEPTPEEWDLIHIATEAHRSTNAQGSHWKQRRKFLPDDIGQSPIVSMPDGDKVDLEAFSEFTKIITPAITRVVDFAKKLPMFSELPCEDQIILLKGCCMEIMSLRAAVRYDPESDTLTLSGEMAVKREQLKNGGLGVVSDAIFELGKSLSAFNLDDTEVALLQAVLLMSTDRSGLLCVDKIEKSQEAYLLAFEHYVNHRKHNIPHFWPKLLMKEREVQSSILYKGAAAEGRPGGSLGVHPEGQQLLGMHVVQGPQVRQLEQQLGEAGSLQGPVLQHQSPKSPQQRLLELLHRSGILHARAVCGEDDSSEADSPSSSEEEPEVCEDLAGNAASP
Sequence of human Retinoid X Receptor beta (RXRb), RXRB (gene 6257) (P28702 whole entry, looked up, the tested form may be a part): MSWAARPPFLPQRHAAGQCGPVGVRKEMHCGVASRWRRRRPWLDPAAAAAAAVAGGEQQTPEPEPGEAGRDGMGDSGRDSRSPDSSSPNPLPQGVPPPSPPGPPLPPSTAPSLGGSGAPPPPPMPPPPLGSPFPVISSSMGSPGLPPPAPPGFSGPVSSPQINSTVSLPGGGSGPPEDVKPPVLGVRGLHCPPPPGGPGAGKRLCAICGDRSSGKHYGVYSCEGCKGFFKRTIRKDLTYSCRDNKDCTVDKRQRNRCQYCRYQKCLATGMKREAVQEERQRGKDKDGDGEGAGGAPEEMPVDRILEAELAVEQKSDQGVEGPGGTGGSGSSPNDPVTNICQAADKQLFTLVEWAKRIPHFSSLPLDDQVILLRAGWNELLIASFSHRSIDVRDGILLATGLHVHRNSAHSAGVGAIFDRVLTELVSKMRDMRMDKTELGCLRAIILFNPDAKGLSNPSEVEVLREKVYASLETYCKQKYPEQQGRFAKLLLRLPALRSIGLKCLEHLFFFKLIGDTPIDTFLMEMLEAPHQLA
Sequence of Retinoic acid receptor RXR-alpha (Homo sapiens) (P19793 whole entry, looked up, the tested form may be a part): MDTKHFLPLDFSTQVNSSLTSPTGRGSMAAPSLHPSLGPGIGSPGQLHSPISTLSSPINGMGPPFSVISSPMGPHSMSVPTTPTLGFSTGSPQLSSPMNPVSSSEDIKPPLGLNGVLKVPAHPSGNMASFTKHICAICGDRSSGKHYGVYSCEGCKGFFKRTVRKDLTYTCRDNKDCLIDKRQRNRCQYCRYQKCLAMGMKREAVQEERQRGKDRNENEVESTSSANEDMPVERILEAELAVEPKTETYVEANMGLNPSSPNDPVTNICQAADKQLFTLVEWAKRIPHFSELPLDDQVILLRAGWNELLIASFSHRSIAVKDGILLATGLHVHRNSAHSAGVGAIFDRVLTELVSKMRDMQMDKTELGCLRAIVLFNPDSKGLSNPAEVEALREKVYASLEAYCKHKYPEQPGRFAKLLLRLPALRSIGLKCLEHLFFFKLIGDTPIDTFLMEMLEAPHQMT
Sequence of human RAR-related Orphan Receptor gamma (RORg), RORC (gene 6097) (P51449 whole entry, looked up, the tested form may be a part): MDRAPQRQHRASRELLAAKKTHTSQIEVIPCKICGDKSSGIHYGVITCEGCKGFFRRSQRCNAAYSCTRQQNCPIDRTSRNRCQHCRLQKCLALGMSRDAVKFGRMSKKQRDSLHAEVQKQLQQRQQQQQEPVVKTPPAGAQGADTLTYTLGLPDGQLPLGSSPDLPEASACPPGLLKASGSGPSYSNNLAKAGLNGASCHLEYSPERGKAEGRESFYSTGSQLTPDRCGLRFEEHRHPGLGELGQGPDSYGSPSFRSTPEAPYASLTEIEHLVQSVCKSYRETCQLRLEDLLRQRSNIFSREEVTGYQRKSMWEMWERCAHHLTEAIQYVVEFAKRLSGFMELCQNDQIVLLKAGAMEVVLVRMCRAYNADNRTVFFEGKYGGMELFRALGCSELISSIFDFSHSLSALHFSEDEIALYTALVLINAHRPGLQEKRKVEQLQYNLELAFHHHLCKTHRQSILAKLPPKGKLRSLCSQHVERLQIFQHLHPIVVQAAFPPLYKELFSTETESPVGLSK
Sequence of human Vitamin D Receptor (VDR), VDR (gene 7421) (P11473 whole entry, looked up, the tested form may be a part): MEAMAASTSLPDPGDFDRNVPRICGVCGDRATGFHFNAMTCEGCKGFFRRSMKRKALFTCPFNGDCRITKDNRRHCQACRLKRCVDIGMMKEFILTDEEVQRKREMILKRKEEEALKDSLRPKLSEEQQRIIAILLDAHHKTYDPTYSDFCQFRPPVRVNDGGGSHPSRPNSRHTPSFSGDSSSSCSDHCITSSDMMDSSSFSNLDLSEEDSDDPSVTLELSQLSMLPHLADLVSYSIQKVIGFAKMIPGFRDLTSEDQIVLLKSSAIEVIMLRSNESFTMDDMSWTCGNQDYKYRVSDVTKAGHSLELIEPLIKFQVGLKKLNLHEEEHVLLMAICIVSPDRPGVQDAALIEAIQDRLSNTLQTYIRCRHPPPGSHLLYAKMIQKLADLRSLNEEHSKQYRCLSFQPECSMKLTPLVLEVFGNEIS
Sequence of E-selectin (Homo sapiens) (P16581 whole entry, looked up): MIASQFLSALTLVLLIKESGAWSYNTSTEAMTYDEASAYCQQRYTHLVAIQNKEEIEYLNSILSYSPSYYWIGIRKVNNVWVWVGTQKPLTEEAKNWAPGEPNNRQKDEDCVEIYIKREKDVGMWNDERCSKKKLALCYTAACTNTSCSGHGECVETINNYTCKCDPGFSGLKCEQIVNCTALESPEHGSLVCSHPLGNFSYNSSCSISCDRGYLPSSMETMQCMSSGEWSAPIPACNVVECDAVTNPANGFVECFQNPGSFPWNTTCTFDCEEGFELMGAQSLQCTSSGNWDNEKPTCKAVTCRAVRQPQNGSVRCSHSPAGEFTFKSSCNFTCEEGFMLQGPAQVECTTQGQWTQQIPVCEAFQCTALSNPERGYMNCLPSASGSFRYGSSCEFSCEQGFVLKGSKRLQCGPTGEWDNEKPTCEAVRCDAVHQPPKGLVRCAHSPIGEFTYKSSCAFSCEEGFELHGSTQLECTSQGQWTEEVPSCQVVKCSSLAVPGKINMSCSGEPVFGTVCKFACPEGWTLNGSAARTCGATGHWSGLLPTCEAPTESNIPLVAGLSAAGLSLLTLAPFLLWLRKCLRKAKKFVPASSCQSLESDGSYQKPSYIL

C=CCOCC(O)CCl (centres undefined)
inactive: all assays above

Cc1ccc(N/N=c2\c(=O)cc/c(=N/Nc3ccc(S(=O)(=O)O)cc3)c2=O)c(C)c1
inactive: [1] | [2] | [3]

Nc1ccc(-c2ccc(F)cc2)cc1
inactive: [1] | [2] | [3] | [4]

CCOCC(=O)O
inactive: [1] | [2] | [3] | [4]

NC(=O)C1CO1 (centres undefined)
inactive: [1] | [2] | [3]

CC(C)c1ccc(C#N)cc1
inactive: [1] | [2]

CCCCCCC(O)CO (centres undefined)
inactive: [1] | [2]

CNC(=S)NN
inactive: [1] | [2] | [3] | [4]

NC(=O)N=NC(N)=O
inactive: [1] | [2]

C[C@]12C=CC(=O)C=C1CC[C@@H]1[C@@H]2[C@@H](O)C[C@@]2(C)[C@H]1CC[C@]2(O)C(=O)CO
inactive: [1] | [2]

Clc1nc2ccccc2s1
inactive: [1] | [2]

CCCC(=O)OCc1ccccc1
inactive: [1] | [2]

Nc1ccc(Cl)cc1Cl
inactive: [1] | [2] | [3]

C=CCOc1c(Br)cc(Br)cc1Br
inactive: [1] | [4] | [10] | [11] | [12] | [17] | [19]
active: [2] 56.2 µM | [3] 6.51 µM | [5] 20 µM | [6] 20 µM | [7] 20 µM | [8] 20 µM | [9] 24.8 µM | [13] 29.3 µM | [14] 3.97 µM | [15] 14.1 µM | [16] 20 µM | [18] 31 µM | [20] 29 µM

O=C(C=Cc1ccccc1)OCc1ccccc1
inactive: [1]

CC(C)(C)c1n[nH]c(=O)n(N)c1=O
inactive: [1] | [2]

O=C1c2ccccc2C(=O)C1c1nc2ccccc2c(Br)c1O
inactive: [1] | [2] | [3] | [4]

CC(=O)Nc1nnc(S(N)(=O)=O)s1
inactive: [1] | [2]

CC(=O)Oc1ccc(C)cc1
inactive: [1] | [2] | [3]

C[Si](C)(C)O[Si](O)(O)O
inactive: [1] | [2] | [3]

Cc1ccc(C(C)(C)C)cc1
inactive: [1] | [2] | [3] | [4]

CCC(CO)CO
inactive: [1] | [2] | [3] | [4]

Cc1c(C)c([N+](=O)[O-])c(C(C)(C)C)c([N+](=O)[O-])c1C
active: [2] 12.7 µM | [3] 1.7 µM
inactive: [1]
